Results as given in PubChem BioAssay AID710 (SRMLSC, 2007).
Out of some 98,000 compounds screened, about 150 (0.15%) were called active.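 The calls were made as follows: active = growth inhibition above about 50% at one test dose (limit read from the data); inactive = the rest.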 Only a selection was taken, and actives are over-represented in it overall.

assay: antibacterial activity against E. coli BW25113 – strain BW25113, expanded library, OD600, primary screen (AID 710); details: OD600 absorbance, at 100 µM, hits give high values;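 also: growth measured after 20 h incubation at 37 °C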

Growth inhibition, active:
ON=C1/C(=N\O)CC2(C/C1=N/O)OCCO2 57%
O=C(NC(Nc1nc2ccc([N+](=O)[O-])cc2s1)(C(F)(F)F)C(F)(F)F)c1ccccc1 50%
COC(=O)CNS(=O)(=O)c1ccc(Cc2ccc(S(=O)(=O)NCC(=O)OC)cc2)cc1 50%
Brc1ccc(OCCn2ccnc2)cc1 55%
S=C1SCN(CCN2CCOCC2)CN1Cc1ccccc1 50%
NC(N)=N/N=C/c1ccc(OCc2ccc(Cl)cc2Cl)cc1 97%
O=C(CC(O)(C(F)(F)F)C(F)(F)F)Nc1ccc(Cl)c(Cl)c1 88%

Growth inhibition, inactive:
COc1ccc(NC(=O)CC2COc3ccccc3O2)c(OC)c1 (stereo unspecified) 7%
COc1ccc(-n2nc(C(=O)NCC(=O)Nc3cccc(C)n3)c3ccccc3c2=O)cc1 -15%
COc1ccc(C(=O)Nc2ccc(F)cc2F)cc1 10%
Cc1nnc(NC(=O)Nc2ccc(Cl)c(Cl)c2)s1 -9%
COc1ccc(S(=O)(=O)Nc2ccc(F)cc2)c(C)c1C 11%
COC(=O)[C@@H](NC(=O)Nc1cc(Cl)ccc1C)C(C)C 2%
CC(C)C(=O)Nc1cccc(NC(=S)NC(=O)C(c2ccccc2)c2ccccc2)c1 -13%
O=C(/C=C/NNC(=O)c1cccc(Br)c1)c1ccccc1 -3%
Cc1ccc(S(=O)(=O)N2CCC(C(=O)NCC3CCCO3)CC2)cc1 (stereo unspecified) -7%
O=C(CCN1c2ccccc2Sc2ccccc21)Nc1ccccc1 -21%
Cc1ccc(C2CC2C(=O)NN)cc1 (stereo unspecified) -12%
Cc1ccc(C)c(N2C(=O)CS/C2=N\NC(=O)c2ccccc2Cl)c1 1%
C=CCn1c(-c2ccc3[nH]c(C)c(C)c3c2)n[nH]c1=S 2%
COc1ccc(/C=C2\CCCC3C2=NN(C(=O)c2scnc2C)C3c2ccc(OC)cc2)cc1 (stereo unspecified) -16%
N=c1ccn(CC(=O)NC(N)=O)c2ccccc12 -4%
Cc1cccc(NC(=O)/C(=C\c2ccco2)NC(=O)c2ccccc2)c1 -2%
CC(C)Cn1cnc2c1c(=O)n(CC(O)c1ccccc1)c(=O)n2CC(C)C (stereo unspecified) 8%
CCCNC(=O)c1ccccc1NC(=O)CSCc1ccc(OC)cc1 0%
Cn1c(-c2sc3cc(C(F)(F)F)cnc3c2-c2ccccc2)n[nH]c1=S -2%
CCc1cc(C(c2ccccc2OC)N2CCOCC2)c(NC(=O)c2ccccc2)s1 (stereo unspecified) -3%
Cc1ccc(NC(=S)NC(=O)c2ccc(-c3ccccc3)cc2)c(C)c1 -9%
CC1(C)Cc2nc3sc4c(SCC(=O)NC(c5ccccc5)c5ccccc5)ncnc4c3cc2CO1 -10%
CC(C)(C)Cc1nnc(NC(=O)c2cc(-c3ccccc3)nc3ccccc23)s1 -12%
CCc1nnc(NC(=O)CCC(=O)NCc2ccccc2OC)s1 -2%
CCCCNC(=O)OC(C)CNC(=O)OC (stereo unspecified) 10%
N#Cc1ccc(-c2ccc(Cl)cc2)nc1Oc1ccc(F)cc1 -7%
COC(=O)C(NC(=O)c1ccc(OC)cc1)(Nc1ncc(S(=O)(=O)c2ccc([N+](=O)[O-])cc2)s1)C(F)(F)F (stereo unspecified) -3%
Cc1ccc(N(CC(=O)Nc2cccc(N(C)S(C)(=O)=O)c2)S(C)(=O)=O)cc1 -5%
CCCCNc1ccc(C(=O)Nc2cccc(C)n2)cc1[N+](=O)[O-] 4%
CC1CC(C)CN(C/C=C/c2ccccc2[N+](=O)[O-])C1 (stereo unspecified) -1%
CCN(CC)S(=O)(=O)c1ccc(N(C)Cc2ccc(C(F)(F)F)cc2)nc1 -2%
O=C(NCc1cccnc1)c1cccnc1Sc1ccc(Cl)cc1 10%
COc1ccccc1N(C)S(=O)(=O)c1ccc(C(=O)N2CCC(C(N)=O)CC2)cc1 3%
CCC(=O)N(Cc1ccccc1)c1ccccn1 -3%
COc1ccc(-c2cn(-c3ccc(C)cc3)c(=O)n2CC(=O)Nc2ccc(OC)c(OC)c2)cc1 -4%
CC(=O)N1CCN(C(=O)Nc2cccc(C(F)(F)F)c2)CC1 17%
Cc1ccc(Sc2cc(N3CCOCC3)nc(-c3ccccc3)n2)cc1 -9%
CCOC(=O)CSc1ncc(-c2cccc(Cl)c2)cn1 2%
O=C(CC12CC3CC(CC(C3)C1)C2)Nc1ccc2c(c1)COC2=O -1%
Cc1cccn2c(=O)c(/C=C(\C#N)S(=O)(=O)c3ccc(Cl)cc3)c(N3CCC(C(N)=O)CC3)nc12 0%
Cc1ccc(-c2nnc(-n3nnc4ccccc43)c3ccccc23)cc1 -7%
CCNc1nc(N)nc(-c2cc(Cl)ccc2OC)n1 4%
CCOc1ccc(C(=O)NC(C(=O)NCc2ccccn2)C(C)C)cc1 (stereo unspecified) -6%
CCOC(=O)CN(Cc1ccc(OC)c(OC)c1)S(=O)(=O)c1ccc(OC)cc1 0%
C=CCn1c(SCC(=O)c2ccc(Br)cc2)nnc1C(C)NC(=O)Cc1ccc(OC)cc1 (stereo unspecified) 4%
COc1ccc(NC(=O)CSc2nc(NS(=O)(=O)c3ccc(C)cc3)cc(=O)[nH]2)cc1 -5%
Cc1ccn(C(CC(=O)c2ccc(Br)cc2)C(=O)O)n1 (stereo unspecified) 8%
CCn1c(Cc2cccs2)nnc1SCC(=O)c1ccc(C)cc1 -2%
N/C(=N\OC(=O)Nc1ccc(Cl)c(Cl)c1)c1ncc(C(F)(F)F)cc1Cl 8%
CSc1ccc(C#N)cc1NC(=O)c1cccc(Cl)c1 -8%
CCOc1ccccc1NC(=O)C12CC3CC(C1)CC(c1ccc(C)cc1)(C3)C2 -16%
Nc1c(-c2ccc(F)cc2)cnn1C1CCS(=O)(=O)C1 (stereo unspecified) 15%
COC(=O)c1ccc(NC(=O)c2ccccc2NS(=O)(=O)c2ccccc2)cc1 4%
CCOc1ccc(S(=O)(=O)Nc2ccc(S(=O)(=O)Nc3cc(OC)ccc3OC)cc2)cc1 -6%
COc1ccc(CN2CN(C(C)C)CSC2=S)cc1 38%
O=C(c1ccc2c(c1)OCO2)N1CCN(C(=O)c2ccco2)CC1 2%
Cc1ccccc1OC/C(O)=C(\C#N)c1nc2ccccc2[nH]1 -10%
O=[N+]([O-])c1ccccc1OCCCCN1CCCCC1 8%
O=C(Nc1cccc(Cl)c1)Nc1nnc(-c2ccccc2)o1 2%
CCCC(=O)Nc1nc2ccc(NC(=O)c3cccnc3)cc2s1 8%
CCC(=O)Nc1ccc(S(=O)(=O)NCC2CCCO2)cc1 (stereo unspecified) 3%
CN(Cc1nc2ccccc2c(=O)[nH]1)Cc1cc(=O)oc2ccc3ccccc3c12 -4%
COc1cc(/C=C2\SC(=S)N(Nc3ncc(C(F)(F)F)cc3Cl)C2=O)cc(OC)c1OC -7%
COC(=O)C1=C(Nc2ccc(OC)cc2)C=C(C)C(C(=O)OC)C1c1ccc(C)cc1 (stereo unspecified) -13%
O=C1/C(=C/c2cccs2)CCc2ccccc21 7%
Cc1nn(C)c(Oc2ccc(Cl)cc2)c1C=O -1%
Cc1ccc(Oc2ccc3c(c2)C(=O)N(c2cccc4cccnc24)C3=O)cc1 3%
CCOC(=O)c1cc2c(ccn2C)n1CC(=O)N1CCC(C)CC1 -6%
S=c1[nH]nc2c3c4c(sc3ncn12)CCCC4 1%
O=C(c1ccccc1)C(Cn1cncn1)C(Sc1ccccc1)c1ccccc1 (stereo unspecified) -9%
COC(=O)c1ccccc1Oc1c(F)c(F)nc(N2CCOCC2)c1F 7%
CCSc1nc(-c2ccc(OC)cc2)cc(-c2ccc(OC)cc2)c1C#N -14%
Cc1cc2c(cc1C)N(C(=O)CN1C(=O)c3ccccc3C1=O)C(C)(C)c1ssc(=S)c1-2 -26%
c1ccc2c(C[n+]3csc4ccccc43)cccc2c1 -14%
O/N=C1\CC2(Cc3nonc31)OCCO2 -4%
CCN(CC)C(=O)CSC1c2ccccc2C(=O)N1c1ccccc1 (stereo unspecified) 1%
CC(CN1CCOCC1)c1ccccc1 (stereo unspecified) 4%
CC(C)c1ccc(C(=O)NCCCc2ccccc2)cc1 1%
CN(C(=O)CC(NC(=O)c1ccccc1)(c1ccccc1)c1ccccc1)c1ccccc1 -17%
Cc1cccc(NC(=O)N(Cc2cc3cc(C)cc(C)c3[nH]c2=O)CC2COCCO2)c1 (stereo unspecified) -1%
CSCCC(C(=O)NC1=NCCS1)N1C(=O)c2ccccc2C1=O (stereo unspecified) -1%
CC(C)NC(=O)C(=O)N/N=C/c1ccco1 0%
Cc1ccc(-c2nc3ccccc3[nH]2)cc1NC(=O)c1sc2ccccc2c1Cl -18%
Cc1cc(OC(=O)c2c(Cl)cccc2Cl)nc(C)n1 5%
Cc1ccc(C(=O)N2CCN(C(=O)N3CCOCC3)CC2)cc1 0%
O=C(CN1CCSCC1)N/N=C/c1ccc(F)cc1 2%
Cc1ccc(CNC(=O)C2CC(c3ccccc3[N+](=O)[O-])=NO2)o1 (stereo unspecified) 0%
CCOC(=O)c1nc(C)n(-c2ccc(Cl)cc2Cl)n1 8%
Cc1cc(C)c2cc(CN(Cc3nnnn3Cc3ccc(F)cc3)C3CCCC3)c(=O)[nH]c2c1 -11%
CSc1ccccc1NC(=O)c1cc(C2CC2)on1 6%
COC(=O)COc1ccc(S(=O)(=O)Nc2ccc(NC(C)=O)cc2)cc1 0%
CC(=O)c1ccc2c(c1)c1ccccc1n2CC(C)C -1%
COC(=O)c1ccc(CSc2nc3cc(Cl)ccc3o2)cc1 -5%
N#C/C(=C1/CCCN1)c1ccccn1 3%
